# Experimental data as given in ChEMBL document CHEMBL4513216, “Probing the Open Global Health Chemical Diversity Library for Multistage-Active Starting Points for Next-Generation Antimalarials” (ACS Infect Dis, 2020).
# Among all 68,000 compounds or so, about 2,700 (4%) showed an effect of 50% or more. This is one part of a sample in which strong results are shown more often than they occur.
# Tested on: Plasmodium berghei
# Test: Screen against P. berghei liver stage (PbLuc), transformed with Luciferase, at 2uM
# Format: functional, HepG2
# Settings: tested at 2 uM
row,Structure (SMILES),INHIBITION [%]
1,CSc1ccc(C)c(C(=O)N2CCCC(n3cncn3)C2)c1 (stereo not drawn),-1.88
2,Cc1ccnn1CC(=O)N(C)Cc1ccc(-n2cccn2)cc1,18.76
3,NC(=O)C(NC1CCN(Cc2ccc(F)cc2)CC1)c1ccccc1 (stereo not drawn),-15.03
4,COc1ccc(N(C)C(=O)C2CN(C)CCO2)cc1F (stereo not drawn),71.05
5,O=C(NCC1CCC(c2nnc(-c3cccnc3)o2)CC1)C1CC1 (stereo not drawn),43.77
6,CCOC(=O)c1ccc(N2CCN(Cc3c(C)nn(C)c3Cl)CC2)nc1,55.7
7,Cc1nc(C)n(CC2CCCN2CC(=O)NC2CCOCC2)n1 (stereo not drawn),32.76
8,COC(=O)[C@@H]1Cc2ncn(C)c2CN1S(=O)(=O)Cc1ccccc1,26.55
9,CCc1nccn1CCCNC(=O)CN1CCN(c2ncccn2)CC1,52.57
10,Cc1nc2cc(C(=O)N3C[C@@H](NS(C)(=O)=O)[C@H](C(C)C)C3)ccc2[nH]1,-1.71
11,CC(C)(CN1CCOCC1)CN1CCC(Cc2cccc(CO)c2)C1 (stereo not drawn),-7.7
12,COCCCC(=O)Nc1[nH]nc(-c2ccncc2)c1C,1.03
13,CC(=O)N1CCN(c2cc(CCNC(=O)C(C)C)nc(C3CC3)n2)CC1,27.39
14,O=C(N1CCCC(n2cncn2)C1)C1(c2ccc(Cl)cc2)CCC1 (stereo not drawn),45.83
15,Cc1nc2c(c(N3CC=CC3)n1)CCN(c1ncccc1C(N)=O)CC2,-11.31
16,COCCS(=O)(=O)NCC(C)c1cccc(C)c1 (stereo not drawn),72.49
17,CC(C)Cc1cc(NC(=O)c2ccccc2F)n(C)n1,-68.24
18,Cc1nc(C2CCCN2CC(=O)N2CCc3ccccc32)no1 (stereo not drawn),47.93
19,Cc1cc(NC(=O)Cn2cc(C#N)c(=O)c3cc(Br)ccc32)no1,3.43
20,O=C(CC1CC1)N1Cc2nccn2CC(COc2cccnc2)C1 (stereo not drawn),23.97
21,O=C1CC(NCc2ccncc2)CN1Cc1cccc(F)c1 (stereo not drawn),-12.82
22,CC(C)n1nccc1NC(=O)NCCc1nc2ccc(F)cc2n1C,2.9
23,Cc1nsc(NC2CCOC3(CCCC3)C2)n1 (stereo not drawn),62
24,COCC(C)(C#N)NC(=O)c1cn(-c2cccc(Cl)c2F)nn1 (stereo not drawn),-10.98
25,COC(=O)[C@H](C)NC(=O)Cc1c(C)nc2c(c1C)c(=O)[nH]n2C,-7.03
26,Cc1cccc(CN2CCc3onc(Cn4cccc4)c3C2)n1,15.36
27,CNc1cc(C(=O)N2CCOC(C(=O)NC3CCCC3)C2)ccn1 (stereo not drawn),-5.76

row,Structure (SMILES),INHIBITION [%]
1,Nc1cc2c(nn1)CCN(C(=O)c1csc(-c3cccs3)n1)C2,38.67
2,COc1ccc(CN2CCO[C@H]3[C@H](Oc4ccccn4)CC[C@@H]32)cc1,-0.68
3,O=C(C1CCCC1)N1CC2(CCN(C3COC3)C2)OCc2ccccc21 (stereo not drawn),12.39
4,Cc1cc(N2CCN(CCO)CC2)nc(-c2ccncc2)n1,1.22
5,COc1ccnc(N2CCN(C(=O)Cc3csc(C)n3)CC2)n1,51.35
6,Cc1cc(C)n(CC(C)CNC(=O)NCc2c(C)cc(C)[nH]c2=O)n1 (stereo not drawn),10.14
7,Cc1cc(N2CCCC2c2nnc3n2CCCCC3)nc(N)n1 (stereo not drawn),38.89
8,CCn1ccnc1CN1CCCN(C(=O)COC2CCCC2)CC1,57.81
9,O=C(NCC(F)(F)F)c1ccc(-c2ccco2)[nH]c1=O,-5.09
10,CC(C)CNC(=O)Nc1ccc(CN2CCOC2=O)cc1,-15.92
11,COc1cccc(C(=O)N2CCN(CC(O)c3ccccc3)CC2)c1 (stereo not drawn),55.25
12,Cc1ccc(C(=O)N2CCN(Cc3ccccc3)CC2)n1C,52.17
13,CC(C)c1nnc2n1CCN(C(=O)CN1Cc3ccccc3C1=O)C2,53.03
14,c1cc2nccc(CC3CCCN(Cc4c[nH]cn4)CC3)c2cn1 (stereo not drawn),-0.83
15,CCCN1C[C@@H]2CC[C@H]1CN(C(=O)c1ccc(N(C)CCO)cc1)C2,6.73
16,COc1ccccc1CN(CC1CCCO1)C(=O)c1scnc1C (stereo not drawn),21.54
17,COCCN1CC[C@]2(CN(Cc3cccnc3)C[C@H]2C)C1=O,49.07
18,Cc1noc(C)c1CN1CC2(CCN(C(=O)c3c[nH]cn3)C2)CC1=O (stereo not drawn),47.35
19,CC(C)CN1CCN(C(=O)c2ccn(C)c(=O)c2)CC1,1.36
20,Cc1cnn(CC(C)NCc2nc(-c3cccs3)no2)c1 (stereo not drawn),-41.76
21,CC(C)CNC(=O)c1cn(C(C)C)cc2c(=O)[nH]nc1-2,55.52
22,CNC(=O)[C@@H]1[C@@H](c2ccccc2)CN2CCN(Cc3ccco3)C[C@H]12,-0.14
23,COC[C@@]12CCO[C@@H]1CCN(C(=O)Cc1ccccc1C)C2,54.56
24,CC(CNC(=O)c1c[nH]nn1)Oc1ccc(Cl)cc1 (stereo not drawn),-4.64
25,CNC(=O)[C@@H](C1CCCCC1)N1CCC[C@H]1C(=O)N(C)CCN(C)C,27.65
26,CC1COCCN1Cc1nc(-c2ccc(Br)s2)no1 (stereo not drawn),17.31
